An excerpt weighted towards active compounds, which were near 21% of everything screened.
D3 antag: D3 dopamine receptor (human) antagonism | max response, negative = inhibition, % | 360,000 compounds, 2.5% hits | P35462 | D3R cells, DiscoveRx beta-arrestin luminescence, antagonist mode; hits give low values; in the data active = max response below about -50%; inconclusive = no clear call, values can overlap the other calls; also: % is scaled to controls: 0 for no effect and ±100 for the full control effect
Target sequence (P35462 whole entry, looked up): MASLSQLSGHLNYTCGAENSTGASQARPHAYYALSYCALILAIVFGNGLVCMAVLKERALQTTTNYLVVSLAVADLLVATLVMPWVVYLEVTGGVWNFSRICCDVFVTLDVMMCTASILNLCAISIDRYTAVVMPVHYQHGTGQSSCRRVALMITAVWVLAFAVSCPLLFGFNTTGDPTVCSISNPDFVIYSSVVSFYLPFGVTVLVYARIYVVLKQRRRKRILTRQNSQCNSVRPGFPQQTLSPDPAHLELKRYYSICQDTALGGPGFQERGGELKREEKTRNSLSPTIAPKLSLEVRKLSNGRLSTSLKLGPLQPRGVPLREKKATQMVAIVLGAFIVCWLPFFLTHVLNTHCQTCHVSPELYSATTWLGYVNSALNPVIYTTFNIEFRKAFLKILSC
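Cells expressing the human receptor were seeded at 1500 cells/well, incubated overnight at 37 degrees C in 5% CO2, then exposed to library compounds with dopamine controls for 90 minutes at 37 degrees C before luminescent detection.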
IL1B secr inh: blocks inflammasome-driven IL-1 beta release | THP-1 LPS/ATP IL-1B secretion, AlphaLISA, 16 h; hits give low values | AID 743279 | 360,000 compounds, 4.7% hits | activity change, % at 57.5 µM; in the data active = activity change below about -50%; inconclusive = mostly about -30% to -49%; also: % is scaled to controls: 0 for no effect and ±100 for the full control effect
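Secreted IL-1B measured by AlphaLISA bead assay after 16 h compound exposure of THP-1 cells; compounds (final up to 57.5 uM) added 1 h before LPS (250 ng/mL) and ATP (1.25 mM) stimulation; lower signal means less secretion.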
TDP1 cell noCPT: qHTS for Inhibitors of human tyrosyl-DNA phosphodiesterase 1 (TDP1): qHTS in cells in absence of CPT; AID 686978, 2013; Potency, µM (highest dose often 46.2 µM), for inactives: at the top dose activity change, negative = growth inhibition, hits mostly inhibitors; 420,000 compounds, 15% hits; DT40 Tdp1-/- hTDP1 cells, no CPT, ATP luminescence, 48 h; also: potency is read from the fitted curve at half-maximal effect; % is scaled to controls: 0 for no effect and ±100 for the full control effect; nearly all actives have a fitted effect of over 55% in size
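Luminescent ATP content (CellTiter-Glo) served as the growth readout. Knockout chicken DT40 cells expressing human TDP1 were exposed to compounds without camptothecin for a minimum 48 hr at 37 °C.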
D3 ag: D3 dopamine receptor (human) agonism; P35462; D3R DiscoveRx beta-arrestin cells, luminescence, 90 min; max activation, %; 410,000 compounds, 0.58% hits; in the data active = max activation above about 30%; also: 0% is about no effect
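Cells at 1500/well, incubated overnight, then treated with pinned compounds (dopamine as control) for 90 min at 37 degrees C. DiscoveRx reagent added for 30 - 60 minutes at room temperature; luminescence read.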
ClpP mod: qHTS Assay for Activators of ClpP; ATP-dependent Clp protease proteolytic subunit (Bacillus subtilis (strain 168)), P80244; purified B. subtilis ClpP, FRET peptide cleavage, 20 min; Potency, µM (series often up to 57.5 µM), for inactives: top-dose activity change, negative = active; 340,000 compounds, 1.9% hits; AID 651965, 2013; active = well fitted falling curve with a large enough effect; inconclusive = small, poorly fitted or top-dose-only effect; inactive = no such curve, though single readings can be large or run the other way; also: potency is read from the fitted curve at half-maximal effect; the source files actives as falling curves though it sought activators and does not explain the sign; nearly all actives have a fitted effect of over 65% in size
Target sequence (P80244 whole entry, looked up): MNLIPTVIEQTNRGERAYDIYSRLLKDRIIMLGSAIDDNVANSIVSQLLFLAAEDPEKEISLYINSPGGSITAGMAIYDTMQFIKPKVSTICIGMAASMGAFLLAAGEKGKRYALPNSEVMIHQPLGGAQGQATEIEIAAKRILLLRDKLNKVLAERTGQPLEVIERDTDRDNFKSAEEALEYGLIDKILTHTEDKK
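Buffer: 100 mM Tris/HCl pH8, 100 mM KCl, 0.05% low protease BSA, 2.5% glycerol, 0.01% Tween-20. ClpP 10 microg/mL final; 20 min RT; delta FRET normalized to ADEP and DMSO controls.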
TDP1 cell CPT: DT40-hTDP1 cell growth loss with CPT. chicken DT40 Tdp1-/-;hTDP1 cells + 20 nM CPT, ATP luminescence, 48 h. 420,000 compounds, 12% hits. Potency, µM (doses to about 46.2 µM), for the others: at the highest dose activity change, negative = growth inhibition, usual class: inhibitors. AID 686979; also: potency is read from the fitted curve at half-maximal effect; % is scaled to controls: 0 for no effect and ±100 for the full control effect; nearly all actives have a fitted effect of over 55% in size
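Cell growth measured by CellTiter-Glo luminescence after a minimum 48 h, 37 C compound exposure with 20 nM CPT in Tdp1-knockout DT40 cells stably expressing hTDP1, seeded 400/well; qHTS titration format.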
Starred values were filed as active, the others as inactive; ? = inconclusive; · = no result given; [ ] = another dose, or the depositor's remark. Unless noted, calls follow the shape of the dose curve; as a rule, active = well fitted inhibition curve with a large enough effect; inconclusive = small, poorly fitted or top-dose-only effect; inactive = flat fitted curve, though single readings scatter.

SMILES	D3 antag	IL1B secr inh	TDP1 cell noCPT	D3 ag	ClpP mod	TDP1 cell CPT
Cc1cccc(C)c1NC(=O)Nc1nc(CN(C)C)cs1	8	5	-13%	-4	2%	-7%
COc1ccc(CNCCC(c2ccc(F)cc2)c2ccc(OC(C)C)cc2)cc1OC (stereo not drawn)	1	-96*	15µM*	-22	·	16µM*
O=C(NCc1ccccc1Br)c1cccc2c1C(=O)c1ccc(N3CCC(Cc4ccccc4)CC3)cc1S2(=O)=O	-10	0	?	4	0%	-27%
O=C(NCCc1cn2ccccc2n1)c1cc(COc2ccc3ncccc3c2)on1	30	-11	5.8µM*	28	·	4.1µM*
O=C(Nc1ccc2c(c1)OCCO2)C(C1CC1)n1c(=O)c(-c2ccccc2)nc2ccccc21 (stereo not drawn)	-22	-25	?	-6	-12%	-28%
CC1CCCC(NC(=O)c2nn(C)c3c2CS(=O)(=O)c2ccccc2-3)C1C (stereo not drawn)	13	6	9.2µM*	-1	-8%	?
COCC(C)OC(=O)c1c(N)n(-c2ccc(OC)c(OC)c2)c2nc3ccccc3nc12 (stereo not drawn)	-3	-5	-10%	-14	-11%	-3%
COc1nc2ccccc2nc1N1CCN(Cc2ccc3c(c2)OCO3)CC1	-114*	-28	-21%	5	-26%	?
O=C(CSc1nnnn1C1CCCCC1)Nc1ccccc1F	-21	0	-41%	1	-1%	3%
COC(C[C@H]1O[C@H]1[C@@H](O)[C@@H](C)OCc1ccccc1)OC	13	14	1%	13	1%	-31%
CNC(=O)/C=C1\NC(C)(C)Cc2c1ccc1ccccc21	25	-67*	21µM*	2	3%	21µM*
Cc1cc(C)n(-c2nc3c(c(=O)[nH]c(=O)n3C)n2CC(O)COc2ccccc2C)n1 (stereo not drawn)	-7	6	?	2	-24%	-13%
Cc1ccc(NC(=O)c2c(C)oc3ncn(CC(C)C)c(=O)c23)nc1	·	·	9.2µM*	-11	-2%	13µM*
Fc1ccc(-n2cc(CNCCc3ccccn3)c(-c3ccccc3Cl)n2)cc1	-86*	-74*	7.3µM*	-39	2%	9.2µM*
Cc1cc(C2=CC(=O)C[C@H](c3ccc4c(c3)OCO4)C2)ccc1F	?	-51*	-28%	-22	-1%	-18%
Cc1cc(C=O)c(C)n1-c1ccc(NC2CCCC2)c([N+](=O)[O-])c1	13	-82*	18µM*	6	·	?
COc1ccc(S(=O)(=O)N(C)C)cc1NCC(=O)Nc1cccc2ccccc12	-9	-2	-21%	-14	·	-20%
CCCCNc1nc2c(-c3cccc(C)c3)nnn2c2ccccc12	·	·	-19%	4	-5%	-20%
CCCCN(CCCNC(=O)c1cc(Nc2cccc(SC)c2)nc2ccccc12)Cc1ccccc1	·	·	4.1µM*	-16	?	6.5µM*
COCc1cc(C)nc2sc(C(=O)Nc3cc(C)ccc3F)c(N)c12	·	·	?	1	3%	-14%
CC(=O)c1cccc(NC(=S)NC(=O)c2ccc(C)cc2)c1	-1	-7	18µM*	-2	·	?
NC(=S)Nc1cccc(Cl)c1	-6	10	?	1	·	-26%
Cc1ccc(NC(=O)CCN2C(=O)c3ccccc3Sc3ncccc32)c(Cl)c1	·	·	18µM*	-20	-2%	18µM*
C=CCNC(=O)/C(C#N)=C/c1c(N(Cc2ccccc2)Cc2ccccc2)nc2ccccn2c1=O	-9	-53*	?	5	-16%	?
COc1ccc(Cl)cc1-c1cc2c(c(OC)c1)OCCN(Cc1cccn1-c1nccs1)C2	·	·	0%	·	·	0%[9.04 µM]
SMILES	D3 antag	IL1B secr inh	TDP1 cell noCPT	D3 ag	ClpP mod	TDP1 cell CPT
O=C(COc1coc(CN2CCc3ccccc3C2)cc1=O)Nc1ccccc1F	-6	-11	-21%	-4	-3%	0%
CCn1c(=NC(=O)CN2C(=O)CCC2=O)sc2c(OC)ccc(OC)c21	23	-20	?	-2	?	?
COc1cc(NC(=O)c2cc3c(CO)cnc(C)c3oc2=Nc2cccc(C(N)=O)c2)cc(OC)c1	-3	-6	?	1	1%	-27%
COc1ccc(NC2=C(NCCO)C(=O)c3ccccc3C2=O)cc1	-9	11	15µM*	-8	0%	12µM*
CCOc1ccc2nc(N3CCCC(C(=O)NCc4ccccc4OC)C3)sc2c1 (stereo not drawn)	·	·	23µM*	2	0%	?
FC(F)(F)c1cccc(NC(=S)NNC(=S)NCc2ccccc2)c1	-20	-15	26µM*	-27	0%	?
CCN(CC1COc2ccccc2O1)C(=O)c1ccc(Cl)c(S(=O)(=O)N2CC(C)OC(C)C2)c1 (stereo not drawn)	0	-3	4.6µM*	-6	·	7.3µM*
C=C(C)C(=O)N1CC2(CC(c3cccc(NC(=O)COc4ccc(Cl)cc4)c3)=NO2)C[C@@H]1C(N)=O (stereo partly drawn)	6	?	?	11	1%	?
CC(=O)c1ccc(S(=O)(=O)N(C)CCCC(=O)N2CCN(c3ncccn3)CC2)cc1	19	12	?	1	2%	-19%
CC(=O)Nc1cc(-c2ccc(N(C)C)cc2)cn2c(-c3ccc(F)cc3)cnc12	15	-6	?	3	-14%	?
Cc1ccc(-c2nc3nc(C)cc(N4CCN(c5cccc(C)c5)C(C)C4)n3n2)cc1 (stereo not drawn)	·	·	?	21	-2%	-13%
COCCn1c(C)cc(/C=C(\C#N)C(=O)OC(C)C(=O)Nc2ccc(NC(C)=O)cc2)c1C (stereo not drawn)	-1	27	-22%	-3	·	-4%
O=C(CN1CCN(CC(=O)Nc2ccccc2Cl)CC1)NCC1(N2CCOCC2)CCCCC1	5	-29	?	7	2%	?
CCN(CC(=O)Nc1ccc(NC(C)=O)cc1)C(=O)c1ccc(COc2ccc(C(C)(C)C)cc2)cc1	18	-51*	23µM*	-8	-2%	?
COc1ccc(C)c2sc(N(CCN(C)C)C(=O)c3ccc(S(=O)(=O)N(C)c4ccccc4)cc3)nc12	3	19	?	-3	-1%	-19%
